Here are results for 24 molecules from PubChem BioAssay (Tox21).

Unmarked numbers belong to inactive results. Results filed as inconclusive are left out. The source made the active and inactive calls. Unless noted, calls come from the whole dose curve.

Test [1] is described as follows: qHTS assay to identify small molecule agonists of the sonic hedgehog signaling (Shh) pathway (AID 1259368).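 Note: NIH/3T3-derived 3T3Gli1-Luc cells carrying a stable Gli1-driven firefly luciferase reporter; series mostly up to about 92 µM; nearly all actives have a fitted effect of over 15% in size.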 In a few lines:
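Luminescence was read after 30 min at room temperature with luciferase reagent. Before that, 3T3Gli1-Luc cells (NIH/3T3 clone, stable Gli1-Luc reporter; 2,000/well) were exposed to compounds for 24 hr at 37C, 5% CO2, compounds being added 4 hr post-plating.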

Test [2] is described as follows: qHTS assay to identify small molecule antagonists of the sonic hedgehog signaling (Shh) pathway (AID 1259369). Note: nearly all actives have a fitted effect of over 45% in size. Note: potency is the fitted concentration of half-maximal effect. In a few lines: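 Antagonist mode: compound added to 3T3 Gli1-Luc cells followed by conditioned-medium stimulation, 24 h at 37 C, 5% CO2. Inhibition taken as loss of Gli1-driven luciferase luminescence.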
(In general: In qHTS, concentration-response curves come from the screen itself.)

Test [3] can be described thus: qHTS assay to identify small molecule agonists of the androgen receptor (AR) signaling pathway in the presence of an antagonist - cell viability counter screen (AID 1259379; active = well fitted curve in the direction sought with a large enough effect in the repeat runs; an effect the other way counts as inactive or inconclusive;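 note: MDA-kb2 human breast cancer cells carrying an MMTV luciferase reporter; series mostly up to about 92 µM; nearly all actives have a fitted effect of over 25% in size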). In a few lines:
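Cytotoxicity counter-screen run in the same wells as the nilutamide-challenged (3.0 µM final) AR agonist assay in MDA-kb2 cells. Compounds tested at 15 concentrations for 16 h, 37 °C without CO2; CellTiter-Fluor fluorescence read.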

Test [4] in a line: qHTS assay to identify small molecule agonists of the estrogen receptor beta (ER-beta) signaling pathway - cell viability counter screen (AID 1259380; active = well fitted curve in the direction sought with a large enough effect in the repeat runs; an effect the other way counts as inactive or inconclusive; note: nearly all actives have a fitted effect of over 30% in size). In a few lines:
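Cell viability counter screen: CellTiter-Glo luminescence (30 min, room temperature) measured in the same wells as the beta-lactamase readout, after 16 hr compound exposure at 37C of ER-beta-bla HEK293T cells in 2% charcoal-stripped FBS medium.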

Test [5] has as its target Androgen receptor (Homo sapiens) (UniProt P10275). Nature of the test: qHTS assay to identify small molecule agonists of the androgen receptor (AR) signaling pathway in the presence of an antagonist (AID 1259381). Note: nearly all actives have a fitted effect of over 15% in size. Note: potency is the fitted concentration of half-maximal effect. In a few lines:
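Agonist-mode confirmation run against 3.0 uM final nilutamide: compounds titrated at 15 concentrations onto MDA-kb2 MMTV-luciferase reporter cells. Luminescence measured with ONE-Glo following 16 hr incubation, 37C, 0% CO2.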

Test [6] in a line: qHTS assay to identify small molecule antagonists of the estrogen receptor beta (ER-beta) signaling pathway - cell viability counter screen (AID 1259382; active = well fitted curve in the direction sought with a large enough effect in the repeat runs; an effect the other way counts as inactive or inconclusive; note: series mostly up to about 92 µM; nearly all actives have a fitted effect of over 55% in size). In a few lines:
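Cytotoxicity was measured in the same wells by CellTiter-Glo luminescence after 30 min at room temperature. Cells were ER-beta-bla HEK293T in charcoal-stripped serum, given compound together with 1 nM E2 and incubated 16 h at 37C.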

The target of test [7] is Estrogen receptor (Homo sapiens) (UniProt P03372). Nature of the test: qHTS assay to identify small molecule agonists of the estrogen receptor alpha (ER-alpha) signaling pathway in the presence of an antagonist (AID 1259383). Note: top concentration of the series differs between compounds; nearly all actives have a fitted effect of over 15% in size. In a few lines:
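Agonist-mode confirmation run in the presence of 10.0nM (final) ICI-182,780 antagonist. The reporter was ERE-driven luciferase in VM7Luc4E2 cells, grown in charcoal-stripped serum. Cells were exposed to 15-concentration compound series for 22hr, then ONE-Glo luminescence was read.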

The nature of test [8]: qHTS assay to identify small molecule agonists or antagonists of the thyroid stimulating hormone receptor (TSHR) signaling pathway - wild type cell line counter screen (AID 1259384). In a few lines: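 Wild-type Hek293 cells, 800/well, 18 h at 37C, then compound with Ro20-1724 for 30 min RT. cAMP by HTRF (cAMP-d2/anti-cAMP cryptate), 1 h RT, fluorescence read. 15 concentrations, triplicates.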

Test [9] has as its target Estrogen receptor beta (Homo sapiens) (UniProt Q92731). As to the kind of experiment: qHTS assay to identify small molecule antagonists of the estrogen receptor beta (ER-beta) signaling pathway (AID 1259378; active = well fitted inhibition curve with a large enough effect in the signal ratio in the repeat runs, not every such curve was filed as active; the % refers to the signal ratio). The gist of the method: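 ER-beta-UAS-bla HEK293T cells in 2% charcoal-stripped FBS medium treated with compound plus 1nM final 17-beta-estradiol for 16 hr at 37C. Beta-lactamase reporter read by FRET substrate fluorescence after 2 hours at room temperature.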
% is set by controls: 0 for no effect and ±100 for the full control effect.

Chain of Estrogen receptor (Homo sapiens) (P03372 whole entry, looked up): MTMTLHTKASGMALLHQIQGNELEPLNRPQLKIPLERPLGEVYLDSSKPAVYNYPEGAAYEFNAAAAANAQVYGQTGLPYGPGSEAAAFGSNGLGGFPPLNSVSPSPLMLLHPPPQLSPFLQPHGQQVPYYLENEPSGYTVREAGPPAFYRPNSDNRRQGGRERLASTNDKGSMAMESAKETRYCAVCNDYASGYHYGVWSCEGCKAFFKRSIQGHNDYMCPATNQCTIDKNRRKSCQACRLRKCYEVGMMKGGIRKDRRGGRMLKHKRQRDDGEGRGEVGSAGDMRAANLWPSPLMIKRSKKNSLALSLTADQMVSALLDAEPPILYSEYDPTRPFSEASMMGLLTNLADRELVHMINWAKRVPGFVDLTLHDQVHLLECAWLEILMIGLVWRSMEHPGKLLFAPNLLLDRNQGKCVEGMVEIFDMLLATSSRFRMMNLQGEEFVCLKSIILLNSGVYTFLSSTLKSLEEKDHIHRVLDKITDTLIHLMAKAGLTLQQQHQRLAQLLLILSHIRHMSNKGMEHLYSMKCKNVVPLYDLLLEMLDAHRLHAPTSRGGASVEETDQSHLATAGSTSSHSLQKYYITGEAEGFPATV
Chain of Androgen receptor (Homo sapiens) (P10275 whole entry, looked up): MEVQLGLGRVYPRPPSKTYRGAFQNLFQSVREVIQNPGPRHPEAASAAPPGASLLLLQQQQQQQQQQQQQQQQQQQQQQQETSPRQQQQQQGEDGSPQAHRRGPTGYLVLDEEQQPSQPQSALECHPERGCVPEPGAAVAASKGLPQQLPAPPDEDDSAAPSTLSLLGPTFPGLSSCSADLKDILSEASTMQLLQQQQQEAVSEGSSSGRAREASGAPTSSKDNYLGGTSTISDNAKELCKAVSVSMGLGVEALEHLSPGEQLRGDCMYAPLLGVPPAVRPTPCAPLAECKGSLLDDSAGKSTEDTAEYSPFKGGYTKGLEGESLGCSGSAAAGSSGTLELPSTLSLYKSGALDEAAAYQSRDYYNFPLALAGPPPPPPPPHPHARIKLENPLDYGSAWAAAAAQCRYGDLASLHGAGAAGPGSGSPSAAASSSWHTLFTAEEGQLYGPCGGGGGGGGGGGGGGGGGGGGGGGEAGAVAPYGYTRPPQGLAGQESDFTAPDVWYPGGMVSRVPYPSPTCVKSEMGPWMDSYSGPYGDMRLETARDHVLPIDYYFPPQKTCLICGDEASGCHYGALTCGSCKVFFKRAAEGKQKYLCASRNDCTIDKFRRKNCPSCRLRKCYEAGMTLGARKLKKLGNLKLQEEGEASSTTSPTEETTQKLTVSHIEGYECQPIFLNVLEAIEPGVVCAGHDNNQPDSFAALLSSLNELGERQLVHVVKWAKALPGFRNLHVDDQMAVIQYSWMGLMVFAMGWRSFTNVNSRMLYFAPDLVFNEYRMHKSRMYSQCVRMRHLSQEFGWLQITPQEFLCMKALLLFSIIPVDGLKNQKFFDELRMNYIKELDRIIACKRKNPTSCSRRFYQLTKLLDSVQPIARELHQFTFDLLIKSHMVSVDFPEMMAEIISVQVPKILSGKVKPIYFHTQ
Chain of Estrogen receptor beta (Homo sapiens) (Q92731 whole entry, looked up): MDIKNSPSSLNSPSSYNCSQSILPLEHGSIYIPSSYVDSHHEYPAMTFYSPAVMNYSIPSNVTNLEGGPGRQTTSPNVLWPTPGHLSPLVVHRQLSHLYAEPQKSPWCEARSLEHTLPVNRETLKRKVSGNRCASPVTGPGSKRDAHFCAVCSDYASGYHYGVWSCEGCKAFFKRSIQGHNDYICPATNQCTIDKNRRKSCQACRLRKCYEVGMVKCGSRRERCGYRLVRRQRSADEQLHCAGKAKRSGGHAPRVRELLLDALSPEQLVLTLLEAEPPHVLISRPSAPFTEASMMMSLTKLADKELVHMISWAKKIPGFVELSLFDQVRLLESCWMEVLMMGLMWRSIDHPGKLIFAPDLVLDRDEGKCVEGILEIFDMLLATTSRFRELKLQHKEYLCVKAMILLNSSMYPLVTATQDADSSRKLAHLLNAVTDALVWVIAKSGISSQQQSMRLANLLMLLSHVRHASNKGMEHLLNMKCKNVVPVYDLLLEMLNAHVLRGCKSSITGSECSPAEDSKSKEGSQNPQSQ

With `NC(CO)C(=O)NNCc1ccc(O)c(O)c1O` (stereo not given), the outcome in test [1] and in test [6] was inactive. Moreover, the Potency entry in [2], in test [3] and in test [4] was “inactive” throughout. In addition, the Potency in [5] is 13.3 µM (active).
With `CCNC(=O)C1CC(C)CCC1C(C)C` (stereo not given), the call in [1], in test [6] and in test [7] was inactive. Moreover, the Potency result in test [2], in [3] and in test [4] was “inactive” throughout.
Turning to `Oc1cn2c(n1)Nc1ccc(Cl)c(Cl)c1C2`, the activity change in [1] was -0.534% [at 18.9 µM]. Besides, in test [2], the activity change, negative = inhibition is -20% [at 19 µM]. Besides, the values for the activity change, negative = cytotoxicity in test [3], in [4] and in test [6] were 0.214% [at 19 µM], 8.72% [at 19 µM] and 4.54% [at 19 µM], respectively. The results for the activation in test [5] and in test [7] were 1.01% [at 19 µM] and -1.28% [at 19 µM], respectively. Further, the cAMP activity change in [8] is -0.126% [at 18.9 µM].
With `C[C@@H](Oc1ccc(CNC(=O)c2cccnc2Oc2ccc3c(c2)OCO3)c(F)c1)C(=O)O`, the call in test [1], in [6] and in test [7] was inactive. In addition, the Potency result in [2], in [3] and in test [4] was “inactive” throughout.
Turning to `CCOCCOC(=O)/C=C/c1ccc(OC)cc1`, the molecule was called inactive in test [1], in test [6] and in [7]. The Potency entry in [2], in test [3] and in test [4] was “inactive” in each case.
With `CCCCCCCCCC(C)=O`, the molecule was called inactive in test [1], in [9], in [6], in [7] and in test [8]. The Potency result in test [2], in test [3] and in [5] was “inactive” in each case.
As to `COc1cc2c(cc1OC)C(=O)CC2`, the outcome in test [1], in test [6], in [7] and in test [8] was inactive. The Potency result in test [2], in [3], in [4] and in test [5] was “inactive” in each case.
For the molecule `CC(C)C(=O)OCCc1ccccc1`, the result in [1], in [6], in test [7] and in [8] was inactive. Moreover, the Potency result in test [2], in test [3] and in test [4] was “inactive” throughout.
Consider `ClCCCl`, for which the result in test [1], in [6] and in [7] was inactive. The Potency result in [2], in test [3] and in test [4] was “inactive” throughout.
Take `CCC(C)(CCC(C)C)C(=O)O` (stereo not given): the call in [1] and in [6] was inactive. The Potency result in [2], in test [3] and in test [4] was “inactive” each time.
As for `CCCCOCCOC(=O)COc1nc(Cl)c(Cl)cc1Cl`, the outcome in [1], in test [6] and in test [7] was inactive. In addition, the Potency result in test [2], in [3] and in test [4] was “inactive” each time.
For the molecule `O=C(CCN1CCN(CCO)CC1)N1c2ccccc2Sc2ccc(C(F)(F)F)cc21`, the outcome in [1], in test [6], in [7] and in test [8] was inactive. Also, the Potency result in test [2], in [3], in test [4] and in [5] was “inactive” each time.
Turning to `OC[C@H](Cc1cccc(O)c1)[C@H](CO)Cc1cccc(O)c1`, the molecule was called inactive in test [1]. For the same molecule, the Potency in [2] was 62.6 µM (active). Moreover, in [3], the Potency result is “inactive”.
For the molecule `C=C(C)C(=O)OCc1ccccc1`, the result in [1], in test [6] and in test [7] was inactive. In addition, the Potency result in test [2], in [3] and in [4] was “inactive” in each case.
Turning to `CC(C)NCC(O)COc1cccc2[nH]ccc12` (stereo not given), the call in test [1], in [6] and in test [8] was inactive. In addition, the Potency result in [2], in test [3], in test [4] and in test [5] was “inactive” in each case.
As to `CCCCCCCCC(=O)Cl`, the molecule was called inactive in test [1] and in test [6]. Further, the Potency result in [2], in [3] and in test [4] was “inactive” each time.
For the molecule `CC(CO)c1ccccc1` (stereo not given), the result in [1], in [6], in test [7] and in [8] was inactive. The Potency entry in test [2], in test [3], in test [4] and in [5] was “inactive” in each case.
On to `CC[C@H](C)C(=O)O[C@H]1C[C@H](O)C=C2C=C[C@H](C)[C@H](CC[C@@H](O)C[C@@H](O)CC(=O)O)[C@H]21`, for which the result in test [1] and in test [6] was inactive. Also, the Potency entry in [2], in test [3] and in [4] was “inactive” throughout.
For the molecule `CC1=C(C(=O)O)N2C(=O)[C@@H](NC(=O)[C@H](N)c3ccc(O)cc3)[C@H]2SC1`, the molecule was called inactive in [1], in [9], in test [6] and in [8]. Also, the Potency entry in [2] and in test [3] was “inactive” in each case.
`O=C1c2ccccc2C(=O)c2cc(S(=O)(=O)O)ccc21`: the outcome in test [1], in test [6] and in [7] was inactive. For the same molecule, the Potency result in test [2], in test [3] and in test [4] was “inactive” in each case.
Turning to `O=C(O)c1cc(Cl)cc([N+](=O)[O-])c1Cl`, the molecule was classed as inactive in [1], in [6], in [7] and in [8]. Further, the Potency result in [2], in [3], in test [4] and in [5] was “inactive” in each case.
Take `CCOC(=O)c1ncn2c1CN(C)C(=O)c1cc(F)ccc1-2`: the call in test [1], in [6] and in test [8] was inactive. In addition, the Potency result in test [2], in [3], in test [4] and in [5] was “inactive” throughout.
`CCCCOC(=O)c1ccccc1`: the outcome in [1], in test [6] and in test [8] was inactive. The Potency result in [2], in test [3], in test [4] and in test [5] was “inactive” in each case.
On to `Cc1ccc(S(=O)(=O)O)c(C)c1`, for which the molecule was called inactive in [1], in [6], in test [7] and in test [8]. Further, the Potency entry in test [2], in test [3] and in [4] was “inactive” in each case.
